In PubChem BioAssay (Tox21):
Where “and” joins values, the source holds several entries; their conditions need not be identical. Equal values may be shown once. Inconclusive results are not listed. Where a call stands in place of a potency, no number is given. Where a structure was tested more than once in an assay, its records may differ in their call. Calls of active or inactive are those of the source. Unless noted, the call rests on the fitted dose curve; in most records, active means well fitted curve in the direction sought with a large enough effect in the repeat runs; inconclusive means weak or mixed curves; inactive means no such curve, though single readings can be large; an effect the other way counts as inactive or inconclusive.

Key:
[1] = qHTS assay to test for compound auto fluorescence at 590 nm (red) in HEK293 cells (AID 720679); conditions: red autofluorescence 540/590 nm; series mostly up to 46 µM
In short: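 HEK293 cells (2,000/well, medium with 10% dialyzed FBS) attached for 4-5 hr at 37C, received 23 nL compound and were incubated overnight at 37C, 5% CO2. Red fluorescence was then read at 540/590nm Ex/Em, referenced to Rose Bengal sodium.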

[2] = qHTS assay to test for compound auto fluorescence at 590 nm (red) in HEK293 cell free culture (AID 720683); conditions: cell-free medium autofluorescence, Ex540/Em590 red; series mostly up to 46 µM
In short: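 Tox21 10K library compounds were pinned into cell-free DMEM with 10% FBS and fluorescence was read at excitation 540 nm. Activity is expressed as Rose Bengal sodium equivalency.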

[3] = qHTS assay to identify small molecule agonists of the RXR signaling pathway - cell viability counter screen (AID 1159529); conditions: RXR-alpha-bla HEK293T viability, CellTiter-Glo, 16 h; series mostly up to 76.8 µM; further: nearly all actives have a fitted effect of over 50% in size; further: potency means the concentration at half of the fitted maximal effect
In short: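 CellTiter-Glo luminescence gave viability in the wells also read for beta-lactamase. Cells (RXR-alpha-UAS-bla HEK 293T, 2% charcoal-stripped FBS medium) had 5 hr plating, then 16 hr compound exposure at 37 C; tetraoctyl ammonium bromide served as positive control.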

[4] = qHTS assay to identify small molecule antagonists of the retinoid acid receptor (RAR) signaling pathway - cell viability counter screen (AID 1159551); conditions: C3RL4 cells viability, ATP luminescence (CellTiter-Glo), 6 h; series mostly up to 92.4 µM; further: nearly all actives have a fitted effect of over 35% in size; further: potency means the concentration at half of the fitted maximal effect
In short: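 Seed C3RL4 cells; next day add compound, then retinol to 1 uM final; incubate 6 h at 37 C; add CellTiter-Glo; read luminescence after 30 min at RT.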

[5] = target: Nuclear receptor subfamily 1 group I member 3 (Homo sapiens) (UniProt Q14994); experiment: qHTS assay to identify small molecule agonists of the constitutive androstane receptor (CAR) signaling pathway (AID 1224839); conditions: HepG2 hCAR CYP2B6-luciferase, agonist mode, 24 h; series mostly up to 92.4 µM; further: nearly all actives have a fitted effect of over 15% in size; further: potency means the concentration at half of the fitted maximal effect
Chain of Nuclear receptor subfamily 1 group I member 3 (Homo sapiens) (Q14994 whole entry, looked up): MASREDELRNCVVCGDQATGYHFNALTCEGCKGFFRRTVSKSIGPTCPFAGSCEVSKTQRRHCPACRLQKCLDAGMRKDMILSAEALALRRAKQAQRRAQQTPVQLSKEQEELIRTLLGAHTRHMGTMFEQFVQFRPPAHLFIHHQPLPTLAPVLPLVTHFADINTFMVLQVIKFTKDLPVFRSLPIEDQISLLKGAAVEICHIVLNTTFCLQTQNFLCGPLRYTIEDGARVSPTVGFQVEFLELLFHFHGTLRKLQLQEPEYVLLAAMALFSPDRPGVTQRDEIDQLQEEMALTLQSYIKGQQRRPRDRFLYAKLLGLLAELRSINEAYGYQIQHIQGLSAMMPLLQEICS
In short: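 Luminescent ONE-Glo read-out after 24 hr, 37 C exposure of double-stable HepG2-CYP2B6-hCAR reporter cells to a 15-point compound series, in the presence of 0.75 uM PK11195 (final).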

[6] = qHTS assay to identify small molecule antagonists of the estrogen related receptor signaling pathway with the pleiotropic PPARgamma coactivator (PGC) from Tox21 10K library - cell viability counter screen (AID 1224840; active means well fitted cell-killing curve with a large enough effect in the repeat runs, not every such curve was filed as active; further: nearly all actives have a fitted effect of over 40% in size; further: potency means the concentration at half of the fitted maximal effect); conditions: PGC/ERR reporter cells viability, CellTiter-Fluor, 17.5 h; series mostly up to 92.4 µM
In short: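 Here the PGC/ERR cells serve as a cytotoxicity control: they are exposed to compounds for 17.5 hours at 37 C, and live-cell signal is quantified using CellTiter-Fluor fluorescence.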

[7] = qHTS RealTime-Glo MT Cell Viability Assay in HepG2 cells - 8 hour (AID 1224873); conditions: RealTime-Glo luminescence; series mostly up to 76.8 µM; further: nearly all actives have a fitted effect of over 55% in size
In short: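 HepG2 cells mixed with RealTime-Glo MT reagents (NanoLuc plus cell-permeant prosubstrate) were seeded at 600 cells/well, incubated 5 h at 37 C/5% CO2, then pinned with compounds in DMSO; nonlytic luminescence tracked viability during 40 h treatment.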

[8] = A CellTox Green Cytotoxicity Assay to monitor cytotoxicity in HEK293 cells - 24 hour (AID 1224875); conditions: CellTox Green fluorescence; series mostly up to 76.8 µM; further: nearly all actives have a fitted effect of over 45% in size; further: potency means the concentration at half of the fitted maximal effect
In short: (§1)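 Seeding of HEK293 cells together with cytotoxicity dye preceded a 5 h incubation at 37 C/5% CO2. Test compounds in DMSO were then added and fluorescence monitored across 40 h.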

[9] = A CellTox Green Cytotoxicity Assay to monitor cytotoxicity in HEK293 cells - 32 hour (AID 1224881); conditions: CellTox Green fluorescence; series mostly up to 76.8 µM; further: nearly all actives have a fitted effect of over 40% in size; further: potency means the concentration at half of the fitted maximal effect
In short: as §1

[10] = qHTS RealTime-Glo MT Cell Viability Assay in HEK293 cells - 24 hour (AID 1224886); conditions: RealTime-Glo luminescence; series mostly up to 76.8 µM; further: nearly all actives have a fitted effect of over 50% in size; further: potency means the concentration at half of the fitted maximal effect
In short: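 HEK293 cells were seeded at 600 cells/well together with NanoLuc luciferase and cell-permeant prosubstrate, preincubated 5 h at 37 C/5% CO2, then given compound in DMSO by pintool. Luminescence from viable-cell prosubstrate reduction was read repeatedly over 40 h.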

[11] = qHTS assay to identify small molecule agonists of the androgen receptor (AR) signaling pathway in the presence of an antagonist - cell viability counter screen (AID 1259379); conditions: MDA-kb2 viability, CellTiter-Fluor, 16 h; series mostly up to 92.4 µM; further: nearly all actives have a fitted effect of over 25% in size; further: potency means the concentration at half of the fitted maximal effect
In short: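 A CellTiter-Fluor read-out measured viability of MDA-kb2 reporter cells (MMTV promoter with AR and GR response elements). Treatment: nilutamide 3.0uM final with compounds at 15 concentrations, 16 hr, 37C, 0% CO2.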

[12] = target: Thyrotropin-releasing hormone receptor (Homo sapiens) (UniProt P34981); experiment: qHTS assay to identify small molecule agonists of the thyrotropin-releasing hormone receptor (TRHR) signaling pathway (AID 1346891; calls by dose curve); conditions: TRHR-HEK293 calcium fluorescence, agonist mode; series mostly up to 57.6 µM
Chain of Thyrotropin-releasing hormone receptor (Homo sapiens) (P34981 whole entry, looked up): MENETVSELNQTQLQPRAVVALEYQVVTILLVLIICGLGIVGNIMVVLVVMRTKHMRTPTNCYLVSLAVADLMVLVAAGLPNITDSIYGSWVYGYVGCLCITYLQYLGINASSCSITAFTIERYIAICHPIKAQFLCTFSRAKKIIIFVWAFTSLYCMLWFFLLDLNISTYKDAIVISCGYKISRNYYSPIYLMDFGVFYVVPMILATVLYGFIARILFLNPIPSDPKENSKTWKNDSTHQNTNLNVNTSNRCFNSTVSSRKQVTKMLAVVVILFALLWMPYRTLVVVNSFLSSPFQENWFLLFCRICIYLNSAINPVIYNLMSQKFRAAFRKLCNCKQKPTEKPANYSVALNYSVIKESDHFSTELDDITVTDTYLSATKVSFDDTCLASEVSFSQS
In short: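 Agonist-mode intracellular calcium readout: kinetic fluorescence over 3 min at 1 s intervals after compound addition to TRHR-HEK293 cells (18 h seeded, 2 h dye-loaded at 37 C). Fifteen concentrations, triplicates.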

[13] = target: Cytochrome P450 2D6 (Homo sapiens) (UniProt P10635); experiment: Cytochrome P450 Family 2 Subfamily D Member 6 (CYP2D6) small molecule antagonists: luciferase reporter qHTS assay (AID 1671196); conditions: P450-Glo CYP2D6 enzyme assay, luciferin luminescence, 1 h; series mostly up to 115 µM; further: nearly all actives have a fitted effect of over 50% in size; further: potency means the concentration at half of the fitted maximal effect
Chain of Cytochrome P450 2D6 (Homo sapiens) (P10635 whole entry, looked up): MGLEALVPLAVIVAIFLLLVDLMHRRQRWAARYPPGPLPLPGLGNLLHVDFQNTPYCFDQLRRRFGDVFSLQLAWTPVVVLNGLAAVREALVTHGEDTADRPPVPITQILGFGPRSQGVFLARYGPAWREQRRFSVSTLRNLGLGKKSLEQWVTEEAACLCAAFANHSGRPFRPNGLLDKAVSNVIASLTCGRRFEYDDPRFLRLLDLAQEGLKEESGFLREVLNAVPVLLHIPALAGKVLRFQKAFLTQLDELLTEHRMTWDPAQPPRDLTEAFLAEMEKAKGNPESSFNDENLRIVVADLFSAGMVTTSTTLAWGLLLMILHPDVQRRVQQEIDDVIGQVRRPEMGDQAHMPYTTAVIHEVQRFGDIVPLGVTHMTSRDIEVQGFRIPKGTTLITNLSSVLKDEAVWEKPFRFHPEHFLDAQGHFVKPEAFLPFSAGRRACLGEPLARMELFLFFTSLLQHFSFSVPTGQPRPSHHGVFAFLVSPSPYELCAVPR
In short: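 Luminescence (RLU), read 20 min after detection reagent, indicated CYP2D6 conversion of proluciferin to luciferin during a 1 h NADPH-dependent reaction at room temperature.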

[14] = target: Progesterone receptor (Homo sapiens) (UniProt P06401); experiment: qHTS assay to identify small molecule agonists of the progesterone receptor (PR) signaling pathway (AID 1346784; calls by dose curve; further: nearly all actives have a fitted effect of over 30% in size); conditions: PR-UAS-bla HEK293T, beta-lactamase FRET ratio, 16 h; series mostly up to 92.4 µM
Chain of Progesterone receptor (Homo sapiens) (P06401 whole entry, looked up): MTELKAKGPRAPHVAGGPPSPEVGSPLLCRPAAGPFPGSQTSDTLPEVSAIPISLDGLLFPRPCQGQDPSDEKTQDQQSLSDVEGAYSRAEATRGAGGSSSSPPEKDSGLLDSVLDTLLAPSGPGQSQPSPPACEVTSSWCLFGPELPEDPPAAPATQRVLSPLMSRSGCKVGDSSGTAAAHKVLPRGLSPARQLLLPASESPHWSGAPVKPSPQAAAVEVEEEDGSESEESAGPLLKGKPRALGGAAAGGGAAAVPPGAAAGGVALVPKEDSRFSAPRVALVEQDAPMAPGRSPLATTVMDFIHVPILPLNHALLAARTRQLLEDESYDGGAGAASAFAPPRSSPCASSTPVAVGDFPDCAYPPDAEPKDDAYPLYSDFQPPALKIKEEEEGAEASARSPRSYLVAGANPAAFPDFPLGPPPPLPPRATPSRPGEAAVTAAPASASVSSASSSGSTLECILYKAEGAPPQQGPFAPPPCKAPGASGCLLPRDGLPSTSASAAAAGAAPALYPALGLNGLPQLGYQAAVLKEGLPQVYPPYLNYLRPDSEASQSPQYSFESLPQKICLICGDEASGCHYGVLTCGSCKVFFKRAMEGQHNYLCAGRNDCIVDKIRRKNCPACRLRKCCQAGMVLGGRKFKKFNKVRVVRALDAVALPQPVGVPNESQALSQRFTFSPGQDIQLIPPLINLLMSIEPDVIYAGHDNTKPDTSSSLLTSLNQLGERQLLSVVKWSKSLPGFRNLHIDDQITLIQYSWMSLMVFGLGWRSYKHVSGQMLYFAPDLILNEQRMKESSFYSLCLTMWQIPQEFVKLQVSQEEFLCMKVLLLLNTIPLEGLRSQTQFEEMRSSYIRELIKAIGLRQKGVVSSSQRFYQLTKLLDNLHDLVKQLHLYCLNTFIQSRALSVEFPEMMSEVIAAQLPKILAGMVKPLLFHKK
In short: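 Agonist qHTS: compounds pinned onto 3,000 PR-UAS-bla HEK 293T cells per well in charcoal-stripped serum medium, 16hr at 37C, then beta-lactamase activity measured by LiveBLAzer FRET fluorescence after 2 hours at room temperature.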

[15] = Human pregnane X receptor (PXR) small molecule agonists, qHTS cell viability counter screen (AID 1346977); conditions: PXR-Luc HepG2 viability, CellTiter-Fluor, 24 h; series mostly up to 92.4 µM; further: nearly all actives have a fitted effect of over 50% in size; further: potency means the concentration at half of the fitted maximal effect
In short: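 Same-well viability read: CellTiter-Fluor added after 23 hr compound exposure, fluorescence measured 1 hr later. Cells were PXR-Luc HepG2 seeded at 2,000/well in 5% charcoal-stripped FBS medium, rested 5 hr before dosing at 37 C.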

[16] = target: Cytochrome P450 3A4 (Homo sapiens) (UniProt P08684); experiment: Cytochrome P450 Family 3 Subfamily A Member 4 (CYP3A4) small molecule antagonists: luciferase reporter qHTS assay (AID 1671201); conditions: P450-Glo CYP3A4 enzyme, luciferin luminescence, 1 h; series mostly up to 115 µM; further: nearly all actives have a fitted effect of over 50% in size; further: potency means the concentration at half of the fitted maximal effect
Chain of Cytochrome P450 3A4 (Homo sapiens) (P08684 whole entry, looked up): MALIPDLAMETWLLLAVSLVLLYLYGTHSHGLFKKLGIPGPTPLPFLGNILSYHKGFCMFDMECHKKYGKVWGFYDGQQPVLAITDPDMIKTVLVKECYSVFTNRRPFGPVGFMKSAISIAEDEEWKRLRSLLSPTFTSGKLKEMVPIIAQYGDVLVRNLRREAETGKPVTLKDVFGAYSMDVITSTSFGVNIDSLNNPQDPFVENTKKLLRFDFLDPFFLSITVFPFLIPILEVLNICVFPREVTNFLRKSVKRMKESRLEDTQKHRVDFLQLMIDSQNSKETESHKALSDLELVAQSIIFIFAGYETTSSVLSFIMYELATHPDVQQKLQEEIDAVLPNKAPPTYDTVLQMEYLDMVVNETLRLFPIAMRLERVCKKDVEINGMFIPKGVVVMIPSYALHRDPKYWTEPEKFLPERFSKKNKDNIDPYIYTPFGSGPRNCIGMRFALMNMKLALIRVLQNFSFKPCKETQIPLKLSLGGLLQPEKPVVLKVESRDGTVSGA
In short: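 Recombinant human CYP3A4 converts a proluciferin substrate to luciferin over 1 h at room temperature after NADPH regeneration solution is added (compound preincubated 10 min); detection reagent stops reaction, luminescence read 20 min later as relative units.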

[17] = qHTS assay to identify small molecule antagonists of the estrogen receptor beta (ER-beta) signaling pathway - cell viability counter screen (AID 1259382); conditions: ER-beta-UAS-bla HEK293T viability, CellTiter-Glo luminescence, 16 h; series mostly up to 92.4 µM; further: nearly all actives have a fitted effect of over 55% in size; further: potency means the concentration at half of the fitted maximal effect
In short: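 Agonist-stimulated (1nM E2) ER-beta-UAS-bla HEK293T cells are incubated with library compounds for 16 hr at 37C. Cell viability is then assessed in the reporter-assay wells by adding CellTiter-Glo and reading luminescence after 30 min.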

[18] = qHTS assay to identify small molecule antagonists of the progesterone receptor (PR) signaling pathway - cell viability counter screen (AID 1346798); conditions: PR-UAS-bla HEK293T viability, CellTiter-Glo luminescence, 16 h; series mostly up to 92.4 µM; further: nearly all actives have a fitted effect of over 50% in size; further: potency means the concentration at half of the fitted maximal effect
In short: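 Cytotoxicity read as CellTiter-Glo luminescence (30 min, room temperature) in the same wells as the beta-lactamase readout. HEK293T PR-UAS-bla cells in charcoal-stripped 2% FBS received compound and R5020, then 16 h at 37C, 5% CO2.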

[19] = Caspase-3/7 induction in CHO-K1 cells by small molecules, qHTS cell viability counter screen (AID 1346979); conditions: CellTiter-Fluor fluorescence, 17 h; series mostly up to 92.4 µM; further: nearly all actives have a fitted effect of over 35% in size; further: potency means the concentration at half of the fitted maximal effect
In short: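 Cytotoxicity counter screen: CellTiter-Fluor added to compound-treated wild-type CHO-K1 cells at 16 h (37C, 5% CO2), fluorescence measured 1 h later; same wells as caspase-3/7 measurement.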

[20] = Caspase-3/7 induction in HepG2 cells by small molecules, qHTS cell viability counter screen (AID 1346981); conditions: CellTiter-Fluor fluorescence, 17 h; series mostly up to 92.4 µM; further: nearly all actives have a fitted effect of over 30% in size; further: potency means the concentration at half of the fitted maximal effect
In short: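 Multiplexed with the caspase-3/7 assay: HepG2 cells, 16 hr compound treatment, CellTiter-Fluor viability detection by fluorescence.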

Structure (SMILES) | outcome [1] | outcome [2] | Potency [3] | Potency [4] | Potency [5] | Potency [6] | Potency [7] | Potency [8] | Potency [9] | Potency [10] | Potency [11] | outcome [12] | Potency [13] | outcome [14] | Potency [15] | Potency [16] | Potency [17] | Potency [18] | Potency [19] | Potency [20]
COc1cc(OC)c(OC)cc1C=O | inactive | inactive | inactive | inactive | inactive | inactive | inactive | inactive | inactive | inactive | inactive | inactive | 19.4 µM (active) |  |  |  |  |  |  | 
O=C1C(I)=CC(=C(c2cc(I)c(O)c(I)c2)c2ccccc2C(=O)O)C=C1I | inactive | inactive | inactive | inactive | inactive | inactive | inactive | inactive | inactive | inactive | inactive |  | inactive | inactive | inactive | inactive |  |  |  | 
CNC(=O)Oc1cc(C)c(SC)c(C)c1 |  |  | inactive | inactive | 61.1 µM (active) | inactive | inactive | 21.9 µM (active) |  |  | inactive | inactive | inactive | inactive | inactive |  | inactive | inactive | 54.5 µM (active) | inactive
OC(Cc1ccccc1Cl)(Cn1[nH]cnc1=S)C1(Cl)CC1 (configuration not stated) |  |  |  | inactive | inactive |  | inactive | inactive | inactive |  |  | inactive |  |  | inactive | 5.64 µM (active) | inactive | inactive |  | inactive
OCC(c1ccc(Cl)cc1)c1ccc(Cl)cc1 | inactive | inactive | 54.9 µM (active) |  |  |  |  | 24.5 µM (active) | 38.9 µM (active) | 30.9 µM (active) | inactive | inactive | inactive |  |  | inactive |  |  |  | inactive
c1ccc2c(c1)Sc1ccccc1N2CC1CN2CCC1CC2 (configuration not stated) | inactive | inactive | 19 µM (active) | inactive | inactive |  |  |  |  |  |  |  |  |  | 26.6 µM (active) |  | 21.1 µM (active) | 21.1 µM (active) | 29.8 µM (active) | 29.8 µM (active)
C[C@]12CC[C@@H](O)C[C@@H]1CC[C@@H]1[C@@H]2CC[C@]2(C)C(=O)CC[C@@H]12 |  |  | 17.4 µM (active) | inactive |  |  |  |  | 54.9 µM (active) | 38.9 µM (active) | inactive |  |  | inactive | inactive |  | 43.3 µM (active) | 48.6 µM (active) | 61.1 µM (active) | inactive
O=C(Nc1ccccc1-c1ccc(Cl)cc1)c1cccnc1Cl | inactive | inactive |  | inactive |  | inactive | inactive |  |  |  | inactive | inactive | 30.4 µM (active) | inactive | inactive |  |  |  |  | inactive
CCN(CC)C(=O)Cl |  |  | inactive | inactive | inactive | inactive | inactive | inactive | inactive | inactive | inactive | inactive | inactive | inactive | inactive | inactive | inactive | inactive | inactive | inactive
Oc1c(I)cc(I)cc1I |  |  |  |  |  | inactive | inactive | inactive | inactive | inactive | inactive |  |  | inactive |  |  |  | inactive |  | inactive
Oc1c(Cl)ccc(Cl)c1Cl |  |  |  |  |  |  |  |  |  |  |  |  |  | inactive |  |  |  |  |  | 
CN1CSC(=S)N(C)C1 | inactive | inactive | 10.9 µM (active) and 8.69 µM (active) | inactive | inactive | 5.42 µM (active) and 6.09 µM (active) | inactive | inactive | 6.13 µM (active) and 9.75 µM (active) | 17.3 µM (active) and 24.5 µM (active) | 27.2 µM (active) and inactive | inactive | inactive | inactive | 5.01 µM (active) and 21.6 µM (active) | inactive | 9.64 µM (active) and 8.61 µM (active) | 27.2 µM (active) and 21.6 µM (active) | 1.36 µM (active) and 7.67 µM (active) | inactive
COc1ccc(C(c2ccc(OC)cc2)C(Cl)(Cl)Cl)cc1 | inactive | inactive |  | inactive | 2.42 µM (active) | inactive |  | inactive | inactive | 48.7 µM (active) |  | inactive | 44.5 µM (active) |  |  | inactive | inactive |  | 60.8 µM (active) | 
Clc1ccccc1-c1ccccc1Cl | inactive | inactive |  |  |  | inactive | inactive | 35.2 µM (active) | 31.4 µM (active) |  | inactive | inactive | inactive | inactive | inactive | inactive | inactive |  | inactive | inactive
CO/C=C(/C(=O)OC)c1ccccc1Oc1cc(Oc2ccccc2C#N)ncn1 | inactive | inactive | 41.5 µM (active) | 32.7 µM (active) |  | 36.7 µM (active) |  |  |  |  | 23.1 µM (active) | inactive | 43.1 µM (active) |  | 6.52 µM (active) | inactive | 54 µM (active) | 51.8 µM (active) | 1.05 µM (active) | 24.5 µM (active)
